Lassa entry inh = Lassa virus entry inhibition; actives 1.2% (n = 300,000); Lassa virus pseudotype entry inhibition, cell reporter; AID 540256; Potency, µM (doses to about 37.9 µM), without a hit: top-dose activity change, negative = inhibition, actives largely listed as inhibitors; calls by dose curve; tested in HEK293 cells; further: potency means the concentration at half of the fitted maximal effect; nearly all actives have a fitted effect of over 50% in size
FMDV inh = antivirals against foot and mouth disease virus | actives 1.2% (n = 410,000) | FMDV antiviral cell-based qHTS | Potency, µM (doses to about 57.9 µM), for the others: at the highest dose activity change, negative = inhibition, actives largely listed as inhibitors; calls by dose curve; tested in HEK293T cells; further: read-out not given here; potency means the concentration at half of the fitted maximal effect; nearly all actives have a fitted effect of over 45% in size
HCMV antiviral = inhibitors of human cytomegalovirus | HFF cells, HCMV-luciferase reporter, 72 h; active compounds read low | activity change, negative = inhibition, % at 57.5 µM | actives 4.5% (n = 410,000) | AID 1259415; in the data active means activity change below about -60%; inconclusive means no clear call, values can overlap the other calls; inactive means above about -39%
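Cell-based, HFFs, 1000 cells/well, 16 h 37C; cpds in DMSO + HCMV-luc, MOI 1 PFU/cell; 72 h 37C; OneGlo luminescence after 5 min RT; norm. to buffer vs Salinomycin 10uM.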
Marburg entry inh = Marburg virus entry inhibition. Marburg virus pseudotyped entry inhibition, cell reporter. Potency, µM (highest dose often 37.8 µM), for the others: top-dose activity change, negative = inhibition, hits mostly inhibitors. actives 1.8% (n = 300,000). AID 540276; calls by dose curve; tested in HEK293 cells; further: potency means the concentration at half of the fitted maximal effect
Active calls of the source: *; [ ] = dose if it differs, or a comment. A selection: hits, their analogues and other compounds. The true share with any hit is near 6.2%. On the % scale 0 is the no-effect control and ±100 the full control effect.

What do the screens show for `Cc1ccccc1C1=CCN(c2ncc(NC(=O)c3ccc(Cl)cc3)cc2C(=O)O)CC1`?
Lassa entry inh: 16.7%[46.1 µM]; FMDV inh: -9.6%; HCMV antiviral: -20.8

Results for CCOC(=O)C1=CCN(S(=O)(=O)c2ccccc2C)C1c1cccc(Br)c1 (stereo not given) ?
FMDV inh: -21.7%; HCMV antiviral: inconclusive

Results for COc1ccc(Cl)cc1NC(=O)CNC(c1ccccc1)c1ccccc1 ?
Lassa entry inh: 2.51µM*; FMDV inh: -20.8%; HCMV antiviral: 16.6; Marburg entry inh: inconclusive

What do the screens show for `O=C(COC(=O)c1cc([N+](=O)[O-])ccc1N1CCOCC1)Nc1ccc(Cl)cc1`?
Lassa entry inh: -20.1%; FMDV inh: inconclusive; HCMV antiviral: -29.5; Marburg entry inh: -12.2%

Results for CCN(CC)P(=O)(Nc1ccc(C)cc1Br)c1ccc(N(C)C)cc1NC(=O)c1ccco1 (stereo not given) ?
FMDV inh: -29.0%; HCMV antiviral: -78.0*; Marburg entry inh: 11.2µM*

What do the screens show for `O=C(CCS(=O)(=O)c1ccc(F)cc1)Nc1nc(-c2ccccn2)cs1`?
FMDV inh: inconclusive; HCMV antiviral: -106.5*

Results for O=C(N/N=C\c1c(O)ccc2ccccc12)c1ccc(Cn2cccn2)o1 ?
Lassa entry inh: 13µM*; FMDV inh: inconclusive; HCMV antiviral: -99.3*; Marburg entry inh: 5.8µM*

What do the screens show for `CCOC(=O)c1cccn1C1C(=O)N(Cc2ccc(Cl)nc2)c2ccccc21` (stereo not given)?
HCMV antiviral: -10.2

Results for CCCCCc1c(-c2ccccc2OC)ncn1CCc1ccccc1OC ?
FMDV inh: 25.1µM*; HCMV antiviral: -83.2*

What do the screens show for `Cn1nnnc1Sc1ncnc2scc(-c3ccsc3)c12`?
FMDV inh: 15.8µM*; HCMV antiviral: -97.1*

What do the screens show for `COc1ccc(C(=O)Cn2nc(CNc3ccc(Br)cc3)[n+]3c2CCCCC3)cc1`?
Lassa entry inh: -27.1%; FMDV inh: -15.8%; HCMV antiviral: -60.5*; Marburg entry inh: inconclusive

How did Cc1ccc(-c2ocnc2C(=O)Nc2ccccc2NC(=O)c2ccccn2)cc1 do in these assays?
Lassa entry inh: -19.9%; FMDV inh: -13.3%; HCMV antiviral: inconclusive; Marburg entry inh: inconclusive

What do the screens show for `O=C(CSc1ccc(Cl)cc1)Nc1ccc(NC(=O)c2ccco2)cc1`?
Lassa entry inh: -6.3%; HCMV antiviral: -8.9; Marburg entry inh: 7.2%

Results for C/C(=N\Nc1nc2ccccc2s1)c1ccc(Br)s1 ?
Lassa entry inh: inconclusive; FMDV inh: inconclusive; HCMV antiviral: -19.6; Marburg entry inh: inconclusive

Results for CC(=O)c1cn(CC(=O)Nc2ccccc2)c2ccccc12 ?
Lassa entry inh: inconclusive; FMDV inh: inconclusive; HCMV antiviral: -72.5*; Marburg entry inh: inconclusive

How did CCCN1CCN(CCCNC(=O)c2ccc3c(Cl)c4c(nc3c2)CCCC4)CC1 do in these assays?
FMDV inh: -24.8%; HCMV antiviral: 0.0

How did COc1ccc(N(C(=O)c2ccco2)C(C(=O)NC2CCCC2)c2cccs2)c(OC)c1 (stereo not given) do in these assays?
Lassa entry inh: inconclusive; FMDV inh: 3.8%; HCMV antiviral: -10.8; Marburg entry inh: -26.1%[46.1 µM]

Results for Cc1ccc(N2C(=O)NC(=O)/C(=C/c3ccoc3)C2=O)cc1 ?
Lassa entry inh: 12.8%; FMDV inh: -17.2%; HCMV antiviral: inconclusive; Marburg entry inh: -20.7%[46.1 µM]

What do the screens show for `CN(C)c1ccc(-c2cccc(C3CC=CC4C3C(=O)N(Cc3ccccc3)C4c3ccc(C(F)(F)F)cc3)c2)cc1` (stereo not given)?
FMDV inh: -0.8%; HCMV antiviral: inconclusive

Results for Cc1ccc(NC(=O)c2ccc(C)c(NC3=NC4CS(=O)(=O)CC4S3)c2)cc1C (stereo not given) ?
FMDV inh: -17.0%; HCMV antiviral: 5.3

How did CNC(=O)c1ccc(CN(C)C(=O)/C=C/c2ccc(S(=O)(=O)N3CCCCCC3)cc2)cc1 do in these assays?
FMDV inh: inconclusive; HCMV antiviral: -84.4*

Results for c1cnc2c(c1)ccc1cccnc12 ?
Lassa entry inh: 3.66µM*; FMDV inh: -6.1%; HCMV antiviral: -98.9*; Marburg entry inh: 5.8µM*

What do the screens show for `CCCCc1c(-c2ccccc2Br)ncn1CCc1ccccc1OC`?
FMDV inh: inconclusive; HCMV antiviral: -93.4*

How did CCOC(=O)c1c(NC(=O)CSc2c[nH]c3ccccc23)sc2c1CCCC2 do in these assays?
Lassa entry inh: inconclusive; FMDV inh: inconclusive; HCMV antiviral: -17.3; Marburg entry inh: 13µM*

What do the screens show for `COc1ccccc1CCNc1ncnc2sc(C(=O)N3CCCN(C=O)CC3)c(C)c12`?
FMDV inh: -26.1%

Results for Cc1ccc(S(=O)(=O)CCC(=O)Nc2nc(-c3ccncc3)cs2)cc1 ?
FMDV inh: inconclusive; HCMV antiviral: -10.0

What do the screens show for `CCOC(=O)c1c(C)n(C)c2ccc(O)c(CN3CCN(C)CC3)c12`?
Lassa entry inh: 13.1%; HCMV antiviral: 2.0; Marburg entry inh: -25.4%

How did COc1ccc(N/N=C(/N=Nc2nc(C)cc(=O)[nH]2)c2ccccc2)cc1 do in these assays?
Lassa entry inh: 5.01µM*; FMDV inh: -7.6%; HCMV antiviral: -88.8*; Marburg entry inh: 4.47µM*

How did Cc1ccc(/C=[N+](\[O-])c2ccccc2C)o1 do in these assays?
FMDV inh: 3.9%; HCMV antiviral: -98.0*

Results for O=S(=O)(c1ccccc1)c1nc(-c2ccco2)oc1Nc1ccccc1 ?
Lassa entry inh: inconclusive; FMDV inh: 31.2%; HCMV antiviral: -62.1*; Marburg entry inh: 0.0%

How did O=C(COc1ccc(/C=N/NC(=O)c2cc3ccccc3o2)cc1Br)Nc1ccccc1 do in these assays?
Lassa entry inh: inconclusive; FMDV inh: -37.5%; HCMV antiviral: -100.4*; Marburg entry inh: inconclusive

Results for CCN1CCN(C(=O)c2ccccc2N(Cc2ccccc2)S(=O)(=O)c2ccc(C)cc2)CC1 ?
Lassa entry inh: inconclusive; FMDV inh: -0.5%; HCMV antiviral: 7.1; Marburg entry inh: 5.8µM*

What do the screens show for `COCC1CCCN(Cc2ccc3c(c2)CN(C(=O)c2ccc(-c4ccc(C)o4)cc2)CCO3)C1` (stereo not given)?
FMDV inh: 7.6%

What do the screens show for `CCOC(=O)CN1C(=O)[C@]2(OCCC=C[C@@H]2C)c2cc(OC)ccc21`?
Marburg entry inh: 12.7%[14.2 µM]

Results for Cc1ccc2nc(-c3ccc(NC(=O)COc4ccccc4)cc3)sc2c1 ?
Lassa entry inh: 10.0%[46.1 µM]; FMDV inh: 31.1%; HCMV antiviral: 39.6

Results for Cc1ccc(/C=N/Nc2nnc(Cl)c3ccccc23)cc1 ?
Lassa entry inh: inconclusive; FMDV inh: inconclusive; HCMV antiviral: 27.9; Marburg entry inh: 10µM*

How did C=C[C@@]1(C)CC(=O)[C@@]2(O)[C@@]3(C)[C@@H](O)CCC(C)(C)[C@@H]3[C@H](OC(=O)CCN(C)C)[C@H](OC(C)=O)[C@@]2(C)O1 do in these assays?
FMDV inh: -8.8%

High-throughput results: PubChem BioAssay, National Center for Advancing Translational Sciences (NCATS)
